Assay outcomes deposited in PubChem BioAssay by National Center for Advancing Translational Sciences (NCATS).
Pf Dd2 growth = inhibitors of Plasmodium falciparum Dd2 growth | 120,000 tested, 4.3% active | P. falciparum Dd2 growth, SYBR Green, 72 h | AID 1347417 | Potency, µM (top dose mostly 28.9 µM), inactives show top-dose activity, negative = inhibition, actives largely listed as inhibitors; active = well fitted inhibition curve with a large enough effect;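 note: plate controls were DMSO vehicle for no effect and reference drug for full effect; nearly all actives have a fitted effect of over 65% in size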
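Infected erythrocytes (Dd2, 0.3% parasitemia, 2.5% hematocrit final) are added to compound in RPMI-1640/Albumax II medium, grown 72 h at 37C in low oxygen, then lysed with saponin/Triton-X containing SYBR Green and read by fluorescence.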
Numbers without * were called inactive; i = inactive; [ ] = dose if it differs, or a comment. This excerpt belongs to a sample that is enriched for hits. Potency is the fitted concentration of half-maximal effect.

SMILES | Pf Dd2 growth
CCOc1ccccc1C(=O)N1CCN(CCc2ccccn2)CC1 | 4µM*
CC1=C(C(=O)OC(C)C)C(c2ccccc2F)N2C(CC(=O)N3CCCC3)=CSC2=N1 (centres undefined) | i
CC1CCN(CCCNC(=O)CN2C(=O)CSc3ccc(S(=O)(=O)N4CCC(C)CC4)cc32)CC1 | 8.9µM*
O=C(NC[C@H]1O[C@@H]2C[C@@H](CC(=O)N3CCC(F)(F)C3)O[C@@H]2[C@@H]1O)Nc1cccc(Cl)c1 | i
Cc1ccc(OCC(=O)c2ccc3c(c2)N(CCCC(=O)N2CCOCC2)C(=O)CO3)cc1C | i
CCCNC(=O)NC[C@@H]1C=C(C)[C@H](Cc2nc3ccc(OC)cc3[nH]2)C[C@H]1C(C)C | 10µM*
Cc1ccc(CNC(=O)Cn2c3ncccc3c(=O)n2-c2ccccc2)cc1 | 39%
Cc1cc(C)c(NC(=O)Cn2cccc2-c2nc(-c3ccc(F)cc3)no2)c(C)c1 | 95%
Cc1ccc(Cl)cc1NC(=O)c1ccc(-c2nc(CSc3ccccc3)c(C)o2)cc1 | i
O=C(Cc1ccccc1)N1CCC2(CC1)CN(c1ccncn1)CC2CO (centres undefined) | i
O=C1NC(=NC2CCCC2)C2(CCN(Cc3ccccc3)C2)N1c1cc(F)cc(F)c1 (centres undefined) | 1.4µM*
COc1ccc(NC(=O)c2c(NC(=O)c3ccncc3)sc3c2CCC(C(C)(C)C)C3)cc1 (centres undefined) | 58%
Cc1nc(N2CCC(C(=O)NCc3ccc4c(c3)OCO4)CC2)cc(C(F)(F)F)n1 | -16%
Cc1cccc(-c2noc([C@@H]3Cc4nc[nH]c4CN3C(=O)CC(C)(C)CC(=O)O)n2)c1 | i
Cc1nonc1CC(=O)N1CCc2ccc(S(=O)(=O)NCCC(C)O)cc2C1 (centres undefined) | -4%
O=C(Cc1noc2ccccc12)N[C@@H]1COCC[C@@H]1OCc1ccccn1 | 15%
COc1ccc(C2=CC(c3cc(Br)ccc3F)n3c(nc4ccccc43)N2)cc1 (centres undefined) | -23%
CCOC(=O)c1cnc(N2CCN(c3ccc(OC)cc3)CC2)c2ccccc12 | 12%
CC(C)CCN1CC2(COCC(=O)N(Cc3cccc(OC(F)(F)F)c3)C2)C1 | 25%[44.1 µM]
CN1C(=O)CCC2(CNC(=O)c3cn[nH]c3-c3ccccc3)CCC=C12 (centres undefined) | 16%
COc1ccccc1NC(=O)N1CCc2cc(OC)c(OC)cc2C1CNC(C)=O (centres undefined) | 9%
CN(CC1CCOC1)C(=O)NC1CCCCC1 (centres undefined) | i[5.79 µM]
CN1CCN(c2ccc(-c3cn(C)c(=O)n4cc(CNc5ccccc5)nc34)cn2)CC1 | -14%[44.1 µM]
O=C(COc1ccc(F)cc1)N1CC(Oc2cccc(-c3nc(-c4ccccc4)no3)c2)C1 | 2.2µM*
CCOC(=O)Cn1c(-c2cccs2)cc2cc(Cl)ccc21 | -12%
SMILES | Pf Dd2 growth
Cc1ccccc1Nc1c(-c2ccc(Br)cc2O)nc2sccn12 | 2.5µM*
Cc1cccc(NC(=O)Cn2nnc(C(=O)NCc3ccco3)c2N)c1 | 25%
CCc1noc(-c2cccn3c(CNC(=O)c4ccc(F)c(F)c4)nnc23)n1 | -4%
CCOc1ccc(C(=O)Nc2ccc3nc(SCC(=O)N(C)c4ccccc4)sc3c2)cc1 | 8.9µM*
CCn1cc(CN(C)C(=O)CCC[C@@H]2[C@H]3CCCN4CCC[C@@H](CN2C)[C@@H]34)c(C)n1 | i
Cc1nc2c(c(-c3ccc(O)cc3)n1)CN(CC1CC1)CC2 | i
Cc1cccc(OCc2ccc(-c3nc(C#N)c(NCc4cccnc4)o3)o2)c1 | 7.9µM*
O=C(Nc1nc2n(n1)C(c1ccc(Cl)cc1)C=C(c1ccccc1)N2)c1ccco1 (centres undefined) | 13µM*
O=C(CCc1ccccc1)N1CCC(Cc2nc(-c3ccc(F)cc3)no2)CC1 | i
COc1ccc(-c2nc(CSCC(=O)N3CCN(c4ccccc4)CC3)c(C)o2)cc1 | 7.1µM*
COC(=O)N1CCC2(CC1)C(=O)NN=C2C1CC1 | 9%[44.1 µM]
COCCOc1ccc2c(n1)CCN(C(=O)c1ccnn1C)C2 | 42%
CC(=O)Nc1cccc(NC(=O)CSc2ccc(-c3sc(-c4ccccc4)nc3C)nn2)c1 | 8.9µM*
CC(C)c1noc(CC2CCN(C(=O)c3cccs3)CC2)n1 | 78%
COc1ccc(-c2cn3c(n2)sc2cc(C(=O)NC4CCCCC4)ccc23)cc1 | 17%
O=C(COc1ccccc1)NCC(c1ccc(Cl)cc1)N1CCOCC1 (centres undefined) | -4%
O=C(NCc1ccccc1)c1ccc(CN2C(=O)NC3(CCOCC3)C2=O)cc1 | 26%
O=C(Nc1ccccc1F)N1[C@H]2CC[C@@H]1c1cncnc1C2 | 11%
Cc1cc(Cn2cc3c4c(cccc42)[C@H](CC(C)C)N[C@H](C(=O)NC2CCC2)C3)no1 | -24%[44.1 µM]
CCOc1ccc2oc(=O)cc(CN3CCN(C(=O)c4cccc(Cl)c4)CC3)c2c1 | i
Cn1nc2n(c1=O)CCN(C(=O)CCCc1c[nH]c3ccccc13)CC2 | 1%
CCn1c(COc2ccc(C)nc2)nnc1C1CC(N)C1 (centres undefined) | -26%
Cc1cccc(C)c1NC(=O)CSc1ncc2c(n1)-c1ccc(Cl)cc1N(Cc1ccccc1)S2(=O)=O | 11µM*
COc1ccc(CNC(=O)c2ccc3c(c2)N(Cc2ccccc2F)C(=O)c2ccccc2S3(=O)=O)cc1 | i
O=C(c1[nH]nc2c1CCc1ccccc1-2)N1CCC(c2noc(-c3cccnc3)n2)C1 (centres undefined) | i[5.79 µM]
SMILES | Pf Dd2 growth
COc1ccccc1-c1ccnc(N[C@H]2CO[C@H]3[C@@H]2OC[C@@H]3NS(=O)(=O)c2ccc(NC(C)=O)cc2)n1 | i
O=C(Cc1ccsc1)N1CCC2(CC1)CN(c1ccncn1)CC2CO (centres undefined) | -15%
CCC(=O)C1=C(c2ccc(OC)c(OC)c2)N(C(=O)CC)n2c(CC)nnc2S1 | 1.4µM*
CCO[C@H]1CN(Cc2cnc(-c3ccccc3C)s2)C[C@@H]1O | -17%
COc1cc(C(=O)Nc2nonc2-c2ccc(C)c(C)c2)cc(OC)c1OC | 8%
COc1cccc(C(=O)NCCn2ccn3nc(-c4ccc(C)cc4C)cc3c2=O)c1OC | i
O=C([C@@H]1C[C@H](Oc2ccccc2)CN1C(=O)Cc1c[nH]c2ccccc12)N1CCOCC1 | -22%
COc1ccc(-c2ccc3nc(-c4ccc(F)cc4F)oc3c2)c(OC)c1OC | 1%
Cn1nc2n(c1=O)CCC(NC(=O)CCC1CCCCC1)CC2 (centres undefined) | 17%
COCCNC(=O)[C@@H]1C[C@H](Oc2cccnc2)CN1C(=O)c1ccc(C)s1 | 14%
CCC(O)C1CCN(Cc2cnc(S(=O)(=O)CC)n2CCc2ccccc2)CC1 (centres undefined) | i
COc1ccc(-c2cc(C(F)(F)F)nc(SCC(=O)N3CCCCC3C)n2)cc1OC (centres undefined) | 92%
CCCCCNC(=O)Cc1csc2nc(C)c(-c3cc(C)n(-c4cccc(C)c4)n3)c(=O)n12 | -16%
COc1ccc(F)cc1CN1CCc2[nH]cnc2C1c1cccc(C#N)c1 (centres undefined) | 5.6µM*
CC(C)CCNC(=O)c1cnc2c(c1)N([S+](=O)([O-])c1cccnc1)CCC2 | -15%[44.1 µM]
